The text below walks through data of PubChem BioAssay.

In assay [1] the test system is Wnt5a (protein binding on small-molecule microarray). Nature of the assay: small molecules binding Wnt5a protein – biophysical, small-molecule microarray, 635/667 nm fluorescence, primary screen (AID 1142).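 Also: fluorescence read at 667 nm with signal to noise per printed feature.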 The conditions noted are these: 635 nm fluorescence, higher = more signal.
A short description of assay [2]: ATP-based viability of Huh7 replicon cells – cell-based, CellTiter-Glo luminescence, basal, 48 h, cytotoxicity control for HCV replication inhibitor project, primary screen (AID 1143).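 Also: Huh7 hepatoma cells carrying a hepatitis C replication reporter with no stimulus; test concentration not given here.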 To be noted: higher = more signal, called active from +8 up or from −8 down.
The nature of assay [3]: Pseudomonas biofilm growth suppression – PAO1 strain, BacTiter-Glo luminescence, LB-PBS, primary screen (AID 1144). The conditions noted are these: P. aeruginosa PAO1 biofilm, 12 h, higher = more signal.
Assay [4] is described as follows: basal CRE-LacZ reporter activity in PC12 – cell-based, unstimulated, primary screen (AID 1145). To be noted: no forskolin, luminescence, 4.5 h, higher = more signal, called active from +8 up or from −8 down.
Assay [5] can be described thus: forskolin-driven CRE-LacZ activity in PC12 – cell-based, CRE-LacZ reporter, forskolin-stimulated, primary screen (AID 1146).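 Also: PC12 cells with 6xCRE LacZ reporter stimulated by forskolin 10 µM; beta-galactosidase reporter signal reflecting CREB driven transcription.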 To be noted: luminescence, 4.5 h, higher = more signal, called active from +8 up or from −8 down.
Assay [6] concerns the target Streptavidin (Streptomyces avidinii) (UniProt P22629). Nature of the assay: compounds binding control protein streptavidin – biophysical, small-molecule microarray, 635/667 nm fluorescence, artefact control for SMM compound annotation, primary screen (AID 1147).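 Also: signal reflects streptavidin binding to arrayed compounds as a control protein.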 To be noted: higher = more signal.
Assay [7] can be described thus: probe aInhba binding on compound microarray – biochemical, small-molecule microarray, 635/667 nm fluorescence, primary screen (AID 1148).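 Also: score merges 667nm spot fluorescence with signal-to-noise for antibody binding to printed compounds.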 The conditions noted are these: higher = more signal.
The target in assay [8] is Torsin-1A (Homo sapiens) (UniProt O14656). Nature of the assay: TOR1A wild-type binding on microarray – cell lysate, small-molecule microarray, lysate, 635/667 nm, primary screen (AID 1149). The conditions noted are these: COS7 hTOR1A-WT lysate, 635 nm fluorescence, higher = more signal.
Chain of Torsin-1A (Homo sapiens) (O14656 whole entry, looked up): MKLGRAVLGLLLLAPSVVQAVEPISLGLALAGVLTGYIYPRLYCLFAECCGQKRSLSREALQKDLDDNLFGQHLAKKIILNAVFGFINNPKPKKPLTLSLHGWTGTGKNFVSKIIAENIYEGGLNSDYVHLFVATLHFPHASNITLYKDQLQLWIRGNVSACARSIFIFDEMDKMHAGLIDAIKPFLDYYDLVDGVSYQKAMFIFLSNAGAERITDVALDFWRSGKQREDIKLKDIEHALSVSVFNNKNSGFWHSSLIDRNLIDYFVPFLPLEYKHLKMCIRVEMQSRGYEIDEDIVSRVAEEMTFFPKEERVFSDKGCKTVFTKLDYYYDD
The target is the same in assay [9]. As to the kind of experiment: torsin A mutant lysate binding on microarrays – cell lysate, small-molecule microarray, COS7 lysate, 635/667 nm fluorescence, primary screen (AID 1150).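 Also: score pools 667 nm emission and signal to noise measuring lysate protein binding.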 The conditions noted are these: COS7 hTOR1A mutant lysate, 635 nm fluorescence, higher = more signal.
In assay [10] the test system is Sonic hedgehog protein (Shh). Nature of the assay: Sonic hedgehog microarray binding compounds – biochemical, small-molecule microarray, 635/667 nm fluorescence, primary screen (AID 1151).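 Also: Shh protein binding to compounds spotted on small-molecule microarray slides; score combines spot fluorescence intensity with signal-to-noise across triplicate slides.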 The conditions noted are these: 635 nm fluorescence, higher = more signal.
Assay [11] is described as follows: optical density shifts of acrAB sulA E. coli – strain DRC41, OD650, 48 h, E. coli filamentation inducer project, primary screen (AID 1152).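 Also: E. coli MC1000 strain DRC41 lacking acrAB efflux pump and sulA.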 To be noted: higher = more signal, called active from +8 up or from −8 down.
Assay [12] in a line: probe aLefty1 binding on compound microarray – biochemical, small-molecule microarray, 635/667 nm fluorescence, primary screen (AID 1153).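 Also: score merges spot fluorescence with signal-to-noise ratio from the scanned slide images.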 The conditions noted are these: higher = more signal.
Assay [13] in a line: plasmodial surface anion channel blockers, osmotic lysis – cell-based, P. falciparum Indochina, OD700, 1 h, primary screen (AID 1154). To be noted: P. falciparum Indochina infected RBC osmotic lysis, higher = more signal, called active from +8 up or from −8 down.
Assay [14] is described as follows: plasmodial surface anion channel blockers, osmotic lysis – cell-based, P. falciparum Indochina, OD700, 2 h, primary screen (AID 1155).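 Also: lysis reports solute entry through the parasite surface anion channel PSAC.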 To be noted: P. falciparum Indochina infected erythrocytes, higher = more signal, called active from +8 up or from −8 down.
Assay [15] in a line: changes in parasitized red cell lysis, either direction – P. falciparum Indochina, OD700, 3 h, PSAC antagonist project, primary screen (AID 1156). The conditions noted are these: P. falciparum-infected erythrocytes, osmotic lysis, higher = more signal, called active from +8 up or from −8 down.
A short description of assay [16]: plasmodial surface anion channel blockers, osmotic lysis – cell-based, P. falciparum Indochina, OD700, 18 h, primary screen (AID 1157). To be noted: P. falciparum Indochina infected erythrocytes, osmotic lysis OD700, 18 h; higher = more signal, called active from +8 up or from −8 down.
The nature of assay [17]: S6 kinase pathway phospho-S6 level changes – cell-based, A549, cytoblot, luminescence, serum-stimulated, primary screen (AID 1158).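 Also: serum-stimulated A549 lung adenocarcinoma cells; signal is phosphorylated S6 detected by cytoblot immunostaining with HRP secondary.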 To be noted: 5 h, higher = more signal.
The target in assay [18] is NADPH oxidase 2 (Homo sapiens) (UniProt P04839). As to the kind of experiment: compounds shifting NOX2 Amplex Red fluorescence – cell-based, HEK293-NOX2, PMA-stimulated, NOX inhibitor project, primary screen (AID 1159). Also: test concentration not given here. To be noted: 45 min, higher = more signal, called active from +8 up or from −8 down.
Chain of NADPH oxidase 2 (Homo sapiens) (P04839 whole entry, looked up): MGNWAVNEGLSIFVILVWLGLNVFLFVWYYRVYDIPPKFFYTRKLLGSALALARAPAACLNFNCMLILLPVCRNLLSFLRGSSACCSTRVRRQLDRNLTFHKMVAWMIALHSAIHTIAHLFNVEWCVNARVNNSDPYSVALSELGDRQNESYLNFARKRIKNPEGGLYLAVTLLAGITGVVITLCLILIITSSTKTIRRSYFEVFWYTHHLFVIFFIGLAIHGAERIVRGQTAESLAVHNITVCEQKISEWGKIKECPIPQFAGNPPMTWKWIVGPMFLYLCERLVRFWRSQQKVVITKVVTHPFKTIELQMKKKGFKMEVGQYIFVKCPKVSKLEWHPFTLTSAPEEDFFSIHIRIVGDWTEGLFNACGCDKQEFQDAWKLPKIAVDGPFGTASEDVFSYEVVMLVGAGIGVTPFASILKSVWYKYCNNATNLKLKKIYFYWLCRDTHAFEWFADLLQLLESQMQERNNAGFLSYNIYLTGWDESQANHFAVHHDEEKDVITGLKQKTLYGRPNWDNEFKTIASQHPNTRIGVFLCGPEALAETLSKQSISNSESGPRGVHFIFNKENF
The target in assay [19] is NADPH oxidase 4 (Homo sapiens) (UniProt Q9NPH5). As to the kind of experiment: compounds shifting NOX4 Amplex Red fluorescence – cell-based, HEK293-NOX4, tetracycline-induced, NOX inhibitor project, primary screen (AID 1160). To be noted: HEK293-NOX4, Amplex Red H2O2 fluorescence, 45 min; higher = more signal, called active from +8 up or from −8 down.
Chain of NADPH oxidase 4 (Homo sapiens) (Q9NPH5 whole entry, looked up): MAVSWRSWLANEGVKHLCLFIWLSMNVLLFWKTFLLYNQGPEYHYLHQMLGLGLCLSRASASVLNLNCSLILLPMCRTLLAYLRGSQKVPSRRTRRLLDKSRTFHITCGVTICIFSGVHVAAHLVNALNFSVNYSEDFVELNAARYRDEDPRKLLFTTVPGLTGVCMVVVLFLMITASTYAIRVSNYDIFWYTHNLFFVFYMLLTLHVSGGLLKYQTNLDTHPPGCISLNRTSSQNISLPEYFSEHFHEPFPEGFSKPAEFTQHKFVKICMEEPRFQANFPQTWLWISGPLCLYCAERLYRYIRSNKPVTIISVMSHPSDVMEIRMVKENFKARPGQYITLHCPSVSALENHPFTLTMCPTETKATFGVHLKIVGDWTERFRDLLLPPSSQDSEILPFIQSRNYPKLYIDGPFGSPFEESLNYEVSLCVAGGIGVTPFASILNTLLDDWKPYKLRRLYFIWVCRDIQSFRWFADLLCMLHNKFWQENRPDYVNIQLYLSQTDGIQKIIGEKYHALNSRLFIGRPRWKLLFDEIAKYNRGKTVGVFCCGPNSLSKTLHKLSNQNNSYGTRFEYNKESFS
The target in assay [20] is NADPH oxidase 5 (Homo sapiens) (UniProt Q96PH1). Nature of the assay: compounds shifting NOX5 Amplex Red fluorescence – cell-based, HEK293-NOX5, NOX inhibitor project, primary screen (AID 1161). The conditions noted are these: HEK293-NOX5, ionomycin, 45 min, higher = more signal.
Chain of NADPH oxidase 5 (Homo sapiens) (Q96PH1 whole entry, looked up): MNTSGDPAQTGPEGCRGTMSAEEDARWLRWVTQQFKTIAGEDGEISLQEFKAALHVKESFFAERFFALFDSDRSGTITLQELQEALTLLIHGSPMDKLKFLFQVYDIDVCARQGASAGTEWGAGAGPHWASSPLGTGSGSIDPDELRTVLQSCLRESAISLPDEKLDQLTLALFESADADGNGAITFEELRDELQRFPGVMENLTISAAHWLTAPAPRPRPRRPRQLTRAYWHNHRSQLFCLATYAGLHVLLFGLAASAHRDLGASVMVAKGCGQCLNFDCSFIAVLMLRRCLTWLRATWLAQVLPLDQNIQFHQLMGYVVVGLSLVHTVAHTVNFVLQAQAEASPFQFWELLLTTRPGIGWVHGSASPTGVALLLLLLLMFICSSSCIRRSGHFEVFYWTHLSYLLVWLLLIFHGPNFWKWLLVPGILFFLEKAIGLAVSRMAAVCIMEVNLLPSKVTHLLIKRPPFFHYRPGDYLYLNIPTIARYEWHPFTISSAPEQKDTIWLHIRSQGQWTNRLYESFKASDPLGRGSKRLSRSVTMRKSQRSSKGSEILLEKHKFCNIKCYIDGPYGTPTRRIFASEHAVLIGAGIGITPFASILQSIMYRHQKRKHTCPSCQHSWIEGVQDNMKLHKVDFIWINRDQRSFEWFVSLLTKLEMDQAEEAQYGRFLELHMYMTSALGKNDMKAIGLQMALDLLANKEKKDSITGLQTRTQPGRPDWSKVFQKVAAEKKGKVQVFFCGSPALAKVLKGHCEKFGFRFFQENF

Active and inactive are the calls of the source. Unless noted, no rule for the calls is given here.

Chain of Streptavidin (Streptomyces avidinii) (P22629 whole entry, looked up): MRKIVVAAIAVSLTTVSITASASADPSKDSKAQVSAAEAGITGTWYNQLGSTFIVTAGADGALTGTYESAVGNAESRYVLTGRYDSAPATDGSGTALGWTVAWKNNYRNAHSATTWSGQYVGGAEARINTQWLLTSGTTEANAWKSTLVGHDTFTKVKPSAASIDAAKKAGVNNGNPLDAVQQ

As to `COc1cc2c(cc1OC)CN(C(=O)[C@@H]1[C@H]3C(=O)O[C@H](c4ccccc4)[C@H](c4ccccc4)N3[C@H](c3ccc(OCCO)cc3)[C@@]13C(=O)Nc1ccc(C#CCCO)cc13)CC2`, the composite z-score in [1] was 0.452; in assay [6], 1.64; in assay [7] it was -0.0812; with Torsin-1A (Homo sapiens) [8], 0.431; in the assay with Torsin-1A (Homo sapiens) [9] it was 0.755; in assay [10] it was 1.25. Besides, the composite z-score in assay [12] worked out at 0.273. The z-score in assay [2] was -4.91 (inactive); in assay [3], -1.07 (inactive); in assay [4], -0.465 (inactive); in assay [5], 0.0283 (inactive); in assay [11], 2.02 (inactive); in assay [13], 2.85 (inactive). Also, the z-score in assay [14] is 0.0851 (inactive); in assay [15], 0.464 (inactive); in assay [16], -1.1 (inactive); in [17], 1.71; in [18], -0.303 (inactive); in assay [19] it was -0.458 (inactive). The z-score in assay [20] is -4.23.

In the case of `COC(=O)[C@@]1(Cc2ccc(OC)cc2)[C@H]2c3cc(C(=O)N(C)C)n(Cc4cc(C)n(C)n4)c3C[C@H]2CN1C(=O)c1ccccc1`, the composite z-score was 0.982 in assay [1]; 0.462 in [6]; 0.229 in [7]; 0.638 with Torsin-1A (Homo sapiens) [8]; 0.67 with Torsin-1A (Homo sapiens) [9]; -0.797 in assay [10]. This compound came in with a composite z-score in [12] of 0.396. Besides, the z-score is -0.753 (inactive) in assay [2]; 0.329 (inactive) in assay [3]; 0.19 (inactive) in assay [4]; 2.65 (inactive) in assay [5]; -1.82 (inactive) in assay [11]; 2.11 (inactive) in assay [13]. The z-score is 0.498 (inactive) in assay [14]; 1.45 (inactive) in assay [15]; 0.544 (inactive) in assay [16]; 0.355 in [17]; 0.27 (inactive) in assay [18]; -1.52 (inactive) in assay [19]. In addition, in assay [20], the z-score was -3.56.

For the compound `CC(C)[Si](C#C[Si](C(C)C)(C(C)C)C(C)C)(O[C@H](C)c1cn(Cc2cccc(Cl)c2)nn1)C(C)C`, the composite z-score is -0.0078 in assay [1]; 0.534 in assay [6]; -0.101 in [7]; 0.781 with Torsin-1A (Homo sapiens) [8]; 0.262 with Torsin-1A (Homo sapiens) [9]; 0.632 in assay [10]. This compound also displayed a composite z-score in assay [12] of -0.195. The z-score in assay [2] was -0.219 (inactive); in assay [3], -1.25 (inactive); in assay [4], -0.71 (inactive); in assay [5] it was -0.399 (inactive); in assay [11] it was 2.58 (inactive); in assay [13], 1.23 (inactive). For the same compound, the z-score in [14] is 0.881 (inactive); in [15], -0.125 (inactive); in assay [16], 0.702 (inactive); in [17] it was 0.712; in assay [18], 0.501 (inactive); in [19], 0.312 (inactive). Besides, the z-score in assay [20] was -0.162.

In the case of `C=CCOC(=O)[C@@H]1[C@H]2C(=O)O[C@H](c3ccccc3)[C@H](c3ccccc3)N2[C@H](c2ccc(OCCOC(=O)[C@@H]3C[C@@H]4C(=O)N[C@@H](CCCCNC(C)=O)C(=O)N4[C@@H]3c3ccc(O)cc3)cc2)[C@@]12C(=O)Nc1ccc(I)cc12`, the composite z-score in assay [1] is 0.681; in assay [6], -0.0068; in [7], 0.591; with Torsin-1A (Homo sapiens) [8] it was 0.928; in the assay with Torsin-1A (Homo sapiens) [9], 0.27; in [10] it was 1.81. In addition, the composite z-score in [12] is 0.998. For the same compound, the z-score is -0.0705 (inactive) in assay [2]; -0.128 (inactive) in assay [3]; -0.805 (inactive) in [4]; -1.32 (inactive) in [5]; 0.158 (inactive) in assay [11]; 0.978 (inactive) in [13]. In addition, the z-score was 1.08 (inactive) in [14]; 1.45 (inactive) in assay [15]; 0.718 (inactive) in assay [16]; -0.581 in assay [17]; 1.42 (inactive) in [18]; 1.35 (inactive) in assay [19]. For the same compound, the z-score in assay [20] stood at 0.716.
